Drawing on PubChem BioAssay (NCI), this text covers growth for 40 compounds.

About 83,000 compounds went through this panel and 20% of them were active in at least one assay; those are over-represented in the sample as a whole.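 For each line, cells grew in 96-well plates with the test compound present at a single concentration for 48 hours.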 Active and inactive are the calls of the source.

For the experiment, the system named is SW-620 colon. In words: NCI-60 one-dose screen, 48 h (100 = growth as untreated, 0 = no growth, -100 = all killed). The following applies: 10 µM unless noted. The protocol: Growth inhibition of the SW-620 human tumor cell line is measured as a screen for anti-cancer activity. Cells are grown in 96 well plates and exposed to the test compound for 48 hours. Compounds are tested at a single concentration, which is 10^-5 M for most compounds. The reported endpoint is percent growth (GI% or GIPRCNT), where numbers from 0 - 100% represent growth inhibition, and numbers from -100% - 0 represent cell death. For example, a value of 40 represents 60% growth inhibition. A value of 0 means no net growth occurred over the course of the experiment. A value of -40 indicates 40% of cells at the beginning of the experiment died by the end of the experiment. A value of -100 means all cells are dead at the end of the experiment.
NCI-60 Human Tumor Cell Lines Screen was performed using the standard one-dose NCI protocol, which is described in more detail at https://dtp.cancer.gov/discovery_development/nci-60/default.htm.
Compounds with GIPRCNT values below 10 were considered active. Activity score was based on GIPRCNT using the following formula: […]
Score is 0 for GIPRCNT values of 100 or above, 50 for GIPRCNT values of 0, and 100 for GIPRCNT values of -100.
For `COC(=O)C1=C(C)NC(C)=C(C(=O)OC)C(N2C(=O)CCC2=O)C1` (stereo not given), the growth is 44.7% (inactive).
In the case of `O=C(Nc1ccccc1O)c1ccc(-c2ccc(Cl)cc2Cl)o1`, the growth is 101% (inactive).
To `O=C(Nc1ccc(Cl)cc1F)c1cc(F)ccc1O` belongs 9.96% (active); to `O=c1oc2ccc(I)cc2c(=O)n1-c1ccc(Cl)cc1F`, 11.7% (inactive).
`NCCNc1nc2ccc(F)cc2c2c(=O)c3cc(F)ccc3sc12`: the growth was -73.5% (active).
As to `Cc1cc2c(c(C)c1Cl)C(=O)/C(=C/c1ccco1)O2`, the growth was 108% (inactive).
With `COc1nc2c(c(=O)n1C)N=C1c3ccccc3C(=O)C1C(c1ccccc1)N2` (stereo not given), the growth was 88.4% (inactive).
Regarding `Nc1ccc(-c2nc3cc(Oc4ccc(Oc5ccc6[nH]c(-c7ccc(N)cc7)nc6c5)cc4)ccc3[nH]2)cc1`, the growth was 98.4% (inactive).
The result for `COc1cc(C2C3=C(COC3=O)N(CCO)c3cc4c(cc32)CCC4)cc(OC)c1O` (stereo not given) reads 12.1% (inactive); that for `COc1c2ccoc2c(/C=C/C=O)c2oc(-c3ccccc3)cc(=O)c12`, 10% (inactive); that for `CCOC(=O)C(CC(=O)O)=C(C(=O)OCC)C(=O)OCC`, 105% (inactive).
As to `CC(=O)c1ccc(NC(=O)Nc2ccc(S(=O)(=O)Nc3ccc(Cl)nn3)cc2)cc1`, the growth is 104% (inactive).
In the case of `COc1ccc(OC)c(NC(=O)/C(C#N)=C/c2ccco2)c1`, the growth is 106% (inactive).
The result for `COc1ccc(Cn2cc(Cn3c(=O)c(-c4nc5ccccc5[nH]4)cc4ccccc43)nn2)c(OC)c1OC` reads 16.9% (inactive); that for `O=C(O)c1cn(C2CC2)c2cc(N3CCN(C(=O)C[n+]4ccccc4)CC3)c(F)cc2c1=O`, 105% (inactive).
The result for `Nc1nc2c(ncn2[C@@H]2O[C@H](CS)[C@@H](O)[C@H]2O)c(=O)[nH]1` reads 96% (inactive); that for `COc1ccc(-n2c(C(O)c3ccccc3)nn(CN3CCOCC3)c2=S)cc1` (stereo not given), 87% (inactive); that for `FC(F)(F)c1cccc(Nc2nc3ccccc3nc2Nc2cccc(C(F)(F)F)c2)c1`, -26.9% (active).
The result for `CC(C)[C@H](NC(=O)Cn1cc(C(=O)O)nn1)C(=O)O` reads 108% (inactive); that for `COc1cccc(C2=NN3C(C2)c2ccccc2OC3c2ccc(/C=C3\SC(=O)NC3=O)cc2)c1` (stereo not given), 97.8% (inactive); that for `COC(=O)c1c2c(c(C)[n+]([O-])c1C)C(=O)C=C(NCc1ccccc1)C2=O`, -27.9% (active).
As to `CCCc1c(C)c2sc(=O)[nH]c2[nH]c1=O`, the growth was 102% (inactive).
The result for `CC(=O)c1ccc2oc(=O)n(Cc3ccc(C#N)cc3)c(=O)c2c1` reads 100% (inactive); that for `COc1cc([C@@H]2NC(=O)NC(C)=C2C(=O)Nc2nc(-c3ccc(Cl)cc3)cs2)ccc1O`, 103% (inactive).
The result for `O=C(Nc1ccc(-c2nc3cc4ccccc4cc3[nH]2)cc1)c1cccc(Br)c1` reads 26.9% (inactive); that for `O=C(Nc1ccc(Cl)cc1)c1cc2ccccc2cc1OP(=O)(O)O`, 42.3% (inactive); that for `COc1cc(/C=C2\CN(S(=O)(=O)c3ccccc3)C/C(=C\c3cc(CN4CCCC4)c(O)c(OC)c3)C2=O)cc(CN2CCCC2)c1O`, 4.93% (active).
`CCN1C(=O)N(CC)C2C1NC(=S)N2/N=C/C=C/c1ccccc1OC` (stereo not given): the growth was 23.6% (inactive).
To `CS(=O)(=O)Nc1ccc(C(=O)NC(C(=O)NO)c2ccc(-c3cccc(F)c3)cc2)cc1` (stereo not given) belongs 51.2% (inactive); to `O=c1oc2ccc(F)cc2c(=O)n1-c1ccc(Cl)cc1F`, 11.3% (inactive).
Consider `O=S1(=O)N(Cc2ccccc2)[C@@H](Cc2ccccc2)[C@H](O)[C@H](O)[C@H](Cc2ccccc2)N1Cc1ccccc1`, for which the growth was 9.22% (active).
To `COC(=O)/C(CCC=C(C)C)=C1\[C@@H](OC(C)=O)C[C@@]2(C)[C@H]1CC(=O)[C@H]1[C@@]3(C)CC[C@H](NCc4ccccc4)[C@@H](C)[C@@H]3CC[C@@]12C` belongs 81.5% (inactive); to `CCOC(=O)C1=CN(C)C=C(C(=O)OCC)C1c1cc(Br)c(OCC)c(OC)c1`, 48.6% (inactive).
To `CCCC(c1nnnn1C1CCCCC1)N1CCN(C(=O)c2ccco2)CC1` (stereo not given) belongs 22.4% (inactive); to `COc1ccc(/C=C2\CCC/C(=C\c3ccc(OC)c(OC)c3)C2=O)cc1OC`, -21.7% (active).
The result for `CN(CCc1ccccc1)C(=S)N(C(=O)c1ccc([N+](=O)[O-])cc1)c1ccc(Cl)cc1` reads 75.3% (inactive); that for `COc1ccc(CN2CCCC(C(=O)c3ccc(C(F)(F)F)cc3)C2)c(O)c1` (stereo not given), 13.4% (inactive).
With `COc1ccc2[nH]c(O)c(N=NC(=O)c3oc4ccccc4c3C)c2c1`, the growth is 35.1% (inactive).
The result for `O=C(Nc1ccc(C23CC4CC(CC(c5ccccc5)(C4)C2)C3)cc1)c1cccs1` reads 82% (inactive); that for `Cn1c(=O)n(C)c2cc(CNCCNc3ccnc4cc(Cl)ccc34)ccc21`, 23.1% (inactive).
